Laboratory results from PubChem BioAssay (NCATS).
“And” between values parts separate entries of the source, which are not always exact repeats. Equal entries are not always repeated. Inconclusive results are not listed. Entries that show only a call come without a potency. The source made the active and inactive calls. Calls follow the shape of the dose curve; as a rule, active = well fitted inhibition curve with a large enough effect; inconclusive = small, poorly fitted or top-dose-only effect; inactive = flat fitted curve, though single readings scatter. Where a SMILES comes first, the peptide text is derived from it. [ ]: non-standard residue; d: D form. pGlu = O=C1CC[C@@H](C(=O)O)N1; Thz = O=C(O)[C@@H]1CSCN1
Potency is read from the fitted curve at half-maximal effect.

Test: P-glycoprotein substrates identified in KB-8-5-11 adenocarcinoma cell line, qHTS therapeutic library screen (AID 1346987); also: nearly all actives have a fitted effect of over 65% in size
Conditions: KB-8-5-11 (P-gp overexpressing) viability, CellTiter-Glo, 72 h; series mostly up to 44.5 µM
In short: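 Luminescence from CellTiter-Glo, read 5 min after addition, quantified survival of KB-8-5-11 (P-gp-overexpressing) cells exposed to compounds for 72 h. AC50 was derived from concentration-response curves.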
For `N#C/C(=C\c1ccc(O)c(O)c1)C(=O)NCCCc1ccccc1`, the Potency was “inactive”.
With `CO[C@H]1C[C@@H]2CC[C@@H](C)[C@@](O)(O2)C(=O)C(=O)N2CCCC[C@H]2C(=O)O[C@H]([C@H](C)C[C@@H]2CC[C@@H](O)[C@H](OC)C2)CC(=O)[C@H](C)C=C(C)[C@@H](O)[C@@H](OC)C(=O)[C@H](C)C[C@H](C)/C=C/C=CC=C1C` the Potency was “inactive”.
For `Cc1c(N)c(=O)n(-c2ccccc2)n1C`, the Potency was “inactive”.
For `CCC1C(=O)OCC1Cc1cncn1C` (stereo not given), the Potency was “inactive”.
In the case of `C=CCN1C(=O)C(CC(C)C)NC1=S` (stereo not given), the Potency is reported as “inactive”.
In the case of `COc1cc(CNC(=O)CCCC/C=C/C(C)C)ccc1O`, the Potency is reported as “inactive”.
With `CC1(C)S[C@@H]2[C@H](NC(=O)[C@H](N)c3ccc(O)cc3)C(=O)N2[C@H]1C(=O)O` the Potency was “inactive”.
With `CN(CCCOc1ccc(Cc2ccccc2)cc1)CCC(=O)O` the Potency was “inactive”.
For `C[N+](C)(C)CCOP(=O)(O)OP(=O)([O-])OC[C@H]1O[C@@H](n2ccc(N)nc2=O)[C@H](O)[C@@H]1O`, the Potency was “inactive”.
In the case of `O=C1CC[C@@H](C(=O)N2CSC[C@H]2C(=O)O)N1` ([pGlu]-[Thz]-OH), the Potency is reported as “inactive”.
For `CC(=O)[C@]1(O)Cc2c(O)c3c(c(O)c2[C@@H](O[C@H]2C[C@H](N)[C@H](O)[C@H](C)O2)C1)C(=O)c1c(O)cccc1C3=O`, the Potency was 5.17 µM (active) and 4.11 µM (active).
In the case of `Cc1onc(-c2c(F)cccc2Cl)c1C(=O)N[C@@H]1C(=O)N2[C@@H]1SC(C)(C)[C@@H]2C(=O)O`, the Potency is reported as “inactive”.
For `O=C(O)/C=C/C(O)c1ccc(Cl)cc1` (stereo not given), the Potency was “inactive”.
For `CCNC(=O)[C@H]1O[C@@H](n2cnc3c(N)nc(NCCc4ccc(CCC(=O)O)cc4)nc32)[C@H](O)[C@@H]1O`, the Potency was “inactive”.
For `c1ccc2sc(SN3CCOCC3)nc2c1`, the Potency was “inactive”.
In the case of `CN1[C@@H]2CC[C@H]1CC(OC(=O)C(CO)c1ccccc1)C2` (stereo not given in full), the Potency is reported as “inactive”.
For `O=C(O)[C@H](CC(=O)N1C[C@H]2CCCC[C@H]2C1)Cc1ccccc1`, the Potency was “inactive”.
With `C=CC(N)CCC(=O)O` (stereo not given) the Potency was “inactive”.
With `COc1ccc(/C=C/C(=O)Nc2ccccc2C(=O)O)cc1OC` the Potency was “inactive”.
With `C[S+](CC[C@H](N)C(=O)O)C[C@H]1O[C@@H](n2cnc3c(N)ncnc32)[C@H](O)[C@@H]1O` (stereo not given in full) the Potency was “inactive”.
With `COC(=O)[C@H]1[C@H]2C[C@@H]3c4[nH]c5cc(OC)ccc5c4CCN3C[C@H]2C[C@@H](OC(=O)/C=C/c2cc(OC)c(OC)c(OC)c2)[C@@H]1OC` the Potency was “inactive”.
In the case of `CCN1/C(=C/C(C)=O)Sc2ccc(OC)cc21`, the Potency is reported as “inactive”.
For `CC[C@H]1OC(=O)[C@H](C)[C@@H](O[C@H]2C[C@@](C)(OC)[C@@H](O)[C@H](C)O2)[C@H](C)[C@@H](O[C@@H]2O[C@H](C)C[C@H](N(C)C)[C@H]2O)[C@](C)(O)C[C@@H](C)C(=O)[C@H](C)[C@@H](O)[C@]1(C)O`, the Potency was “inactive”.
For `O=C(O)COc1ccc(C(=O)c2cccs2)c(Cl)c1Cl`, the Potency was “inactive”.
For `CC(N)C(=O)OC(C)(C)Cc1ccc(Cl)cc1` (stereo not given), the Potency was “inactive”.
In the case of `Nc1c(CC(=O)O)cccc1C(=O)c1ccc(Br)cc1`, the Potency is reported as “inactive”.
With `CC1(C)C[C@@H]1C(=O)N/C(=C\CCCCSC[C@H](N)C(=O)O)C(=O)O` the Potency was “inactive”.
In the case of `CCOC(=O)c1ccccc1O`, the Potency is reported as “inactive”.
For `O=[N+]([O-])c1ccc(CNc2nc(NCc3cccc(C(F)(F)F)c3)nc3nc[nH]c23)cc1`, the Potency was “inactive”.
In the case of `C[C@H](O)[C@H](O)[C@H]1CNc2nc(N)[nH]c(=O)c2N1`, the Potency is reported as “inactive”.
In the case of `CC1(C)[C@@H](O)CC[C@]2(C)[C@H]3C(=O)C=C4[C@@H]5C[C@@](C)(C(=O)O)CC[C@]5(C)CC[C@@]4(C)[C@]3(C)CC[C@@H]12`, the Potency is reported as “inactive”.
In the case of `Nc1ccc(O)c(C(=O)O)c1`, the Potency is reported as “inactive”.
For `CN1[C@@H]2CC[C@H]1CC(OC(c1ccccc1)c1ccccc1)C2` (stereo not given in full), the Potency was “inactive”.
With `COc1cc(/C=C/C(=O)CC(=O)/C=C/c2ccc(O)c(OC)c2)ccc1O` the Potency was “inactive”.
With `O=C(O)[C@H](O)[C@@H](O)[C@H](O)[C@H](O)CO` the Potency was “inactive”.
